Measured values taken from PubChem BioAssay.
Calls of active or inactive are those of the source.

Columns and labels:
[1] = binders of probe aFSTL3 on microarray, primary screen, stem cell growth factor project, biochemical, small-molecule microarray, fluorescence 635/667 (AID 1064); details: higher = more signal;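 further: measures binding of the biotinylated anti-FSTL3 antibody to printed compounds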
[2] = binders from COS7 lysate, DM2A8 probe, primary screen, torsin A project, cell lysate, small-molecule microarray, fluorescence 635/667 (AID 1065); details: higher = more signal, COS7 lysate expressing mutant human TOR1A
[3] = binders of probe aFGF2 on microarray, primary screen, stem cell growth factor project, biochemical, small-molecule microarray, fluorescence 635/667 (AID 1067); details: higher = more signal;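 further: measures binding of biotinylated aFGF2 protein to printed compounds on slides; z-score merges feature fluorescence and signal-to-noise across triplicate slides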
[4] = binders of probe aFGF10 on microarray, primary screen, stem cell growth factor project, biochemical, small-molecule microarray, fluorescence 635/667 (AID 1071); details: higher = more signal;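 further: score merges 667 nm spot intensity and signal to noise from triplicate slides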
[5] = molecular target: Neurogenic locus notch homolog protein 2 (Homo sapiens) (UniProt Q04721); assay: Notch2 binders on small-molecule microarrays, primary screen, biochemical, small-molecule microarray, 635 nm fluorescence, stem cell growth factors (AID 1073); details: Notch2 binding, higher = more signal
[6] = molecular target: Pro-neuregulin-1, membrane-bound isoform (Homo sapiens) (UniProt Q02297); assay: NRG1 binders on small-molecule microarrays, primary screen, psychiatric disease protein project, biochemical, small-molecule microarray, fluorescence 635/667 (AID 1075); details: NRG1 binding, 635 nm fluorescence, higher = more signal;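 further: score combines 667 nm spot fluorescence with signal to noise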
[7] = test system: Neuregulin-1 EGF-like domain; assay: binders of neuregulin-1 EGF-like domain, primary screen, biochemical, small-molecule microarray, 635 nm fluorescence (AID 1081); details: small-molecule microarray binding, higher = more signal;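 further: binding of the protein to compounds printed on small-molecule microarray slides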
[8] = FRG1 promoter luciferase signal modulators, primary screen, FRG1 inhibition for FSHD, cell-based, C2C12 myotubes, firefly/Renilla luciferase, luminescence (AID 1084); details: higher = more signal, called active from +8 up or from −8 down
[9] = binders of probe aFST on microarray, primary screen, stem cell growth factor project, biochemical, small-molecule microarray, fluorescence 635/667 (AID 1086); details: higher = more signal;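 further: score merges 667 nm fluorescence with signal-to-noise of each printed compound spot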
[10] = binders of probe aHhip on microarray, primary screen, stem cell growth factor project, biochemical, small-molecule microarray, fluorescence 635/667 (AID 1087); details: higher = more signal;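 further: score merges spot fluorescence at 667nm with spot signal to noise ratio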
[11] = test system: PRMT1 (protein arginine N-methyltransferase 1); assay: PRMT1 binders on small-molecule microarrays, primary screen, biochemical, small-molecule microarray, 635 nm fluorescence (AID 1088); details: small-molecule microarray binding, higher = more signal;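 further: binding of Prmt1 protein to compounds spotted on small-molecule microarray slides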
[12] = yeast growth modulation, basal conditions, primary screen, YJM789 clinical isolate, OD600, 24 h (AID 1089);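 further: growth of clinical yeast isolate S. cerevisiae YJM 789 seeded 1000 cells per well; test concentration not given here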; details: S. cerevisiae YJM789 growth, higher = more signal, called active from +8 up or from −8 down
[13] = fission yeast growth modulation, primary screen, strain 972, OD600, 24 h, no modulator (AID 1090);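 further: basal condition with compound alone and no growth modifier present; test concentration not given here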; details: S. pombe 972 growth, higher = more signal, called active from +8 up or from −8 down
[14] = S. cerevisiae growth modulation with rapamycin, primary screen, strain BY4716, OD600, 96 h (AID 1091); details: higher = more signal, called active from +8 up or from −8 down; further: test concentration not given here
[15] = molecular target: Torsin-1A-interacting protein 2 (Homo sapiens) (UniProt Q8NFQ8); assay: LULL1 binders on small-molecule microarray, primary screen, cell lysate, human LULL1 lysate, 635/667 nm fluorescence (AID 1092); details: hLULL1 lysate binding, 635 nm fluorescence, higher = more signal;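 further: probe is lysate of COS7 cells overexpressing human LULL1; score merges per-feature 667 nm fluorescence with signal-to-noise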
[16] = E. coli growth modulation, two-sided OD650, primary screen, E. coli filamentation project, strain DRC41, 24 h (AID 1093); details: OD650, 24 h, higher = more signal, called active from +8 up or from −8 down;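 further: MC1000 strain lacking acrAB efflux and sulA so SOS filamentation is blocked; test concentration not given here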
[17] = small-molecule microarray binders of probe aLefty2, primary screen, biochemical, biotinylated probe, 635/667 nm fluorescence (AID 1094); details: higher = more signal;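 further: score merges spot fluorescence near 667 nm with spot signal-to-noise ratio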
[18] = test system: Noggin (protein binding on small-molecule microarray); assay: Noggin binders on small-molecule microarray, primary screen, biochemical, 635/667 nm fluorescence (AID 1095); details: 635 nm fluorescence, higher = more signal;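 further: score merges 667 nm feature fluorescence with signal to noise over triplicate slides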
[19] = molecular target: Neurogenic locus notch homolog protein 3 (Homo sapiens) (UniProt Q9UM47); assay: NOTCH3 binders on small-molecule microarray, primary screen, biochemical, 635/667 nm fluorescence (AID 1096); details: NOTCH3 binding, 635 nm fluorescence, higher = more signal
[20] = small-molecule microarray binders of probe aEGFR, primary screen, biochemical, biotinylated probe, 635/667 nm fluorescence (AID 1097); details: higher = more signal;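 further: probe is a biotinylated anti-EGFR antibody binding compounds printed on slides; score combines fluorescence near 667 nm and signal to noise of each spot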

Chain of Neurogenic locus notch homolog protein 3 (Homo sapiens) (Q9UM47 whole entry, looked up): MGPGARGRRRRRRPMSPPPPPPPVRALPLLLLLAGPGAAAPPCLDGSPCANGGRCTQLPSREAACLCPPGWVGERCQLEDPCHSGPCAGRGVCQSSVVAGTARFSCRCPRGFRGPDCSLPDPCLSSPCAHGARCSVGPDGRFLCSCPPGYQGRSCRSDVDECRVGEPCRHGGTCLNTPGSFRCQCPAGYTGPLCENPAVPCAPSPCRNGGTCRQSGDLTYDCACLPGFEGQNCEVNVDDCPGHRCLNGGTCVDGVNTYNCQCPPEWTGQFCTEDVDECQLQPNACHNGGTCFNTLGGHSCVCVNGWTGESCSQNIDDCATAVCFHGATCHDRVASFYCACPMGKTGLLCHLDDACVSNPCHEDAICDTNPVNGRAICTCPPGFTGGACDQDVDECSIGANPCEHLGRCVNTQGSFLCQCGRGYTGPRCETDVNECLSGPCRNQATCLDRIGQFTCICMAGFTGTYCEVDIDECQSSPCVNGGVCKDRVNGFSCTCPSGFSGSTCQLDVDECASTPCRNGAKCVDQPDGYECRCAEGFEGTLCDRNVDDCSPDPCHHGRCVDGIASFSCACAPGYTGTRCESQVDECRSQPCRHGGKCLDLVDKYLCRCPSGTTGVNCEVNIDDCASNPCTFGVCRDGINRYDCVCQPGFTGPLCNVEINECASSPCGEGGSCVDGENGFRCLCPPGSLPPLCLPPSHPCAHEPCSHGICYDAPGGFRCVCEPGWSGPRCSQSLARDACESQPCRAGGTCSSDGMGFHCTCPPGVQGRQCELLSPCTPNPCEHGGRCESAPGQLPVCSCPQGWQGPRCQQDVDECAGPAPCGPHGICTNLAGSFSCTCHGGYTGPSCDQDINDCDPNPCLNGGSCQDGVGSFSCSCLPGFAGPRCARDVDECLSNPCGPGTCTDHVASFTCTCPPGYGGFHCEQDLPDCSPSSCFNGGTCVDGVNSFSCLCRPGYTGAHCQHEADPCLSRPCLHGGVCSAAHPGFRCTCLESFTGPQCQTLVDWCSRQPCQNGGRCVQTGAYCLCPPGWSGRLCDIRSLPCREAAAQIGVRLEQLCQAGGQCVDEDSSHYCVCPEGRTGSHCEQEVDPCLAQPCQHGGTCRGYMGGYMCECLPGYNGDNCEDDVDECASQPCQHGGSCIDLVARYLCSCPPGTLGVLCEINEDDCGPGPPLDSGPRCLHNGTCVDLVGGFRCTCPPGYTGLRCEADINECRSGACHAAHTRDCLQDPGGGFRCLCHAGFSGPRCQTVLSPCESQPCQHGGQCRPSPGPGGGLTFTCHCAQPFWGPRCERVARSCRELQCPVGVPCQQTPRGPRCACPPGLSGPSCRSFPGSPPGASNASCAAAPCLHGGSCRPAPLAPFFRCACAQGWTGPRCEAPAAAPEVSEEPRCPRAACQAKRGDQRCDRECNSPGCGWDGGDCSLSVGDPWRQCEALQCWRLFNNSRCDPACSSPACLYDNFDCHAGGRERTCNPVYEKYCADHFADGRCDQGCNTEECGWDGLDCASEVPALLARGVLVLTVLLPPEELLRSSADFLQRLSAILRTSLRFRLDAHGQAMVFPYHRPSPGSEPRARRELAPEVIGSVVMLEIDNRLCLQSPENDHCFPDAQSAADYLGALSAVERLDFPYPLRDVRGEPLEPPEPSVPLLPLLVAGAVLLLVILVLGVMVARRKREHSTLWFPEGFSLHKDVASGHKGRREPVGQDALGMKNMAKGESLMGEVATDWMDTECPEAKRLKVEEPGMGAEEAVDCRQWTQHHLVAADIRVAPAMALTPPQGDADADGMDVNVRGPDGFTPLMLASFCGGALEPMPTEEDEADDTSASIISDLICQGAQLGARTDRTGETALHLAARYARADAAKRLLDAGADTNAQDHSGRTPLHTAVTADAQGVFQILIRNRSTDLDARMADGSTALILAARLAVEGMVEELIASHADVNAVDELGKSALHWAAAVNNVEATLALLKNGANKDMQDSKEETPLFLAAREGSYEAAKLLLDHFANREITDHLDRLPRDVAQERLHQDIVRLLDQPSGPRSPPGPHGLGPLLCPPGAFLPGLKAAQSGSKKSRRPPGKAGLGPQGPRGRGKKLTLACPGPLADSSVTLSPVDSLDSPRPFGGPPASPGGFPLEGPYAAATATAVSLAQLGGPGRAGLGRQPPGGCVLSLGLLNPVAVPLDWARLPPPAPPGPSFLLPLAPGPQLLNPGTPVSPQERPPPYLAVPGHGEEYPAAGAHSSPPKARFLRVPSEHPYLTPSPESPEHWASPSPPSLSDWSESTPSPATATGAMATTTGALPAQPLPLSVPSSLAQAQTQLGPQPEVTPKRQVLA
Chain of Pro-neuregulin-1, membrane-bound isoform (Homo sapiens) (Q02297 whole entry, looked up, the tested form may be a part, canonical isoform): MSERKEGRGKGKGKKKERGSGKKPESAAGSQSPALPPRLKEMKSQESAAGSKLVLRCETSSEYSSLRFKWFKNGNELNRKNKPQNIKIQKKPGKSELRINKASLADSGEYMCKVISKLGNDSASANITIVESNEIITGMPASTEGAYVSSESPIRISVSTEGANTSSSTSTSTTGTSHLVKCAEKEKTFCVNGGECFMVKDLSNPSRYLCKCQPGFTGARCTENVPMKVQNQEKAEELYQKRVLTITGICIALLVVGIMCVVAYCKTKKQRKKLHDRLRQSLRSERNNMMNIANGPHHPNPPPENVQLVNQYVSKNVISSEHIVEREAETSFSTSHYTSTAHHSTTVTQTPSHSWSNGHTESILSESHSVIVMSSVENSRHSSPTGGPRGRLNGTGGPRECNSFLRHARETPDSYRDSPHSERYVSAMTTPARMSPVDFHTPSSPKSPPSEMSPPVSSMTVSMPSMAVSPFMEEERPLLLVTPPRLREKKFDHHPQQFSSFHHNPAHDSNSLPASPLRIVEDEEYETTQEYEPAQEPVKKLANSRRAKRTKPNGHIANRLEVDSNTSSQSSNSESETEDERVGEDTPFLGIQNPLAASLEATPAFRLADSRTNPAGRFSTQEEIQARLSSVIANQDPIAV
Chain of Torsin-1A-interacting protein 2 (Homo sapiens) (Q8NFQ8 whole entry, looked up): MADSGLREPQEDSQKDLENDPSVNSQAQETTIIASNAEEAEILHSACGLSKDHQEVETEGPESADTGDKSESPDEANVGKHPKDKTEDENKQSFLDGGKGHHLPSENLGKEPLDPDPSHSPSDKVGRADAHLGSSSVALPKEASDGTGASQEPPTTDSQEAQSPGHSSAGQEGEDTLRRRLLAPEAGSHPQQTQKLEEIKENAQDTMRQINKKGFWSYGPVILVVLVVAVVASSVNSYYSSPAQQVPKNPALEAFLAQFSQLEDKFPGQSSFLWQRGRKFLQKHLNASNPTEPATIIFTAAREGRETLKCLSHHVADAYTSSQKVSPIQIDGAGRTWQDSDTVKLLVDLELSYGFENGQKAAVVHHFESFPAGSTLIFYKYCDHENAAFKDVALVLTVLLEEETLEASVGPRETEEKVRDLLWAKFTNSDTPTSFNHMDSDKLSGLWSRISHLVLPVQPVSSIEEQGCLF

SMILES | composite z-score [1] | composite z-score [2] | composite z-score [3] | composite z-score [4] | composite z-score [5] | composite z-score [6] | composite z-score [7] | z-score [8] | composite z-score [9] | composite z-score [10] | composite z-score [11] | z-score [12] | z-score [13] | z-score [14] | composite z-score [15] | z-score [16] | composite z-score [17] | composite z-score [18] | composite z-score [19] | composite z-score [20]
C=CCC(OC(C)=O)[C@@H]1[C@@H](N(Cc2cc3ccccc3o2)C(=O)c2ccc(-c3ccccc3)cc2)c2cc(OCCCO)ccc2N1C(=O)Cc1ccc(OC)cc1 (stereo not given in full) | -0.0413 | -0.183 | -0.0002 | 0.248 | 0.0777 | 0.0526 | -0.353 | -0.802 (inactive) | 0.331 | -0.189 | -0.826 | 0.21 (inactive) | 0.443 (inactive) | 0.945 (inactive) | -0.299 | -1.02 (inactive) | -0.0766 | 0.18 | -0.364 | -0.0353
CN(C)C(=O)[C@@]1(Cc2ccccc2N=[N+]=[N-])N=C(c2ccc(OCCCO)cc2)O[C@H]1c1ccccc1 | 0.657 | 0.687 | 0.0282 | 0.359 | 1.63 | 1.2 | 1.32 | -1.75 (inactive) | 1.23 | 0.294 | 1.57 | 0.687 (inactive) | -4.17 (inactive) | 1.23 (inactive) | 3.38 | 0.1 (inactive) | 0.58 | -0.125 | 1.12 | 0.35
CCN(CC)c1ccc(N2CC=CC34O[C@@H]5C=CCCOC(=O)C5[C@H]3C(=O)N(CCO)[C@@H]4C2=O)cc1 (stereo not given in full) | 0.171 | -0.981 | -0.18 | -0.463 | -0.894 | -0.684 | 1.52 | -0.329 (inactive) | -0.209 | -0.137 | -1.15 | -0.562 (inactive) | -1.07 (inactive) | -0.315 (inactive) | -0.66 | 0.701 (inactive) | -0.235 | -1.42 | -0.477 | -0.201
CC(C)C[C@@H]1NC(=O)[C@@]23C(=O)N[C@@H](Cc4ccccc4)C2[C@H](C)[C@@]2(C)O[C@H]2C3/C=C/C/C=C\CNC(=O)[C@@H](C)NC1=O (stereo not given in full) | -0.296 | 0.183 | -0.0963 | 0.392 | -0.211 | 1.1 | -0.483 | 0.677 (inactive) | -0.414 | -0.12 | 0.5 | -0.939 (inactive) | -1.17 (inactive) | -1.35 (inactive) | -0.408 | 0.624 (inactive) | -0.178 | 0.33 | 0.195 | -0.131
CCOC(=O)C1=CCC(c2ccco2)N(S(=O)(=O)c2ccc(C)cc2)C1 (stereo not given) | 0.632 | -0.0497 | 0.0061 | 0.864 | 1.62 | 1.46 | 0.791 | -2.47 (inactive) | 0.803 | 0.127 | 1.08 | -0.949 (inactive) | -0.0107 (inactive) | -0.013 (inactive) | 2.62 | 0.322 (inactive) | 0.18 | 0.637 | 1.08 | 0.0357
COCCOC(=O)N1C(=O)[C@@]2(c3ccccc31)[C@H](c1ccc(OCCO)cc1)N1[C@H](c3ccccc3)[C@H](c3ccccc3)OC(=O)[C@H]1[C@@H]2C(=O)N1CCCCCCC1 | 4.01 | 2.82 | 1.05 | 1.52 | 1.86 | 3.07 | 1.54 | -3.1 (inactive) | 3.82 | 2.75 | 1.54 | 0.178 (inactive) | 0.182 (inactive) | 2.92 (inactive) | 5.18 | -0.504 (inactive) | 1.83 | 2.45 | 1 | 1.43
C=CCNC(=O)[C@@H]1[C@H]2C(=O)O[C@H](c3ccccc3)[C@H](c3ccccc3)N2[C@H](c2ccc(O)cc2)[C@@]12C(=O)N(C(=O)OCCOC)c1ccc(C#CCCO)cc12 | -0.0125 | 0.376 | -0.0222 | 0.82 | 0.258 | 1.05 | 1.35 | 0.354 (inactive) | 0.256 | 0.0274 | 1.41 | 0.434 (inactive) | 0.53 (inactive) | 1.17 (inactive) | 2.57 | -0.369 (inactive) | 0.0278 | 0.686 | 0.52 | 0.189
C=C(COC)/C(=C/C[C@@H](OC(C)=O)c1ccc(CO)o1)c1cc(C(=O)OC)ccc1OC | -0.22 | 0.707 | -0.111 | 0.851 | -0.378 | 1.46 | 1.3 | 0.435 (inactive) | -0.179 | -0.0994 | 1.02 | 0.932 (inactive) | 0.369 (inactive) | 0.264 (inactive) | 1.81 | 0.0184 (inactive) | -0.166 | 1.07 | 0.711 | -0.0828
NC(=O)NCC#Cc1ccc2c(c1)[C@]1(C(=O)N2)[C@H](C(=O)N2CCN(c3ncccn3)CC2)[C@H]2C(=O)O[C@H](c3ccccc3)[C@H](c3ccccc3)N2[C@@H]1c1ccc(OCCO)cc1 | 0.0085 | 0.0039 | -0.0222 | 0.375 | 0.884 | 0.133 | 0.148 | 1.62 (inactive) | 0.548 | 0.0659 | 1.18 | 2.47 (inactive) | 2.31 (inactive) | 5.27 (inactive) | 1.89 | 1.37 (inactive) | -0.0321 | 0.513 | 1.13 | -0.0271
